Assay outcomes: PubChem BioAssay, National Center for Advancing Translational Sciences (NCATS)
Rows were chosen to be rich in hits. Some 4.7% of all compounds tested hit in one or more screens of this group.
TRHR agonist-1: qHTS for Small Molecule Agonists and Allosteric Enhancers of Human TRH Receptor: Primary Screen for Agonists; Thyrotropin-releasing hormone receptor (Homo sapiens), P34981; TRHR cells, calcium flux fluo-8, FDSS agonist mode; activation, % at 2 µM; actives 0.18% (n = 360,000); AID 493084, 2011; note: 0% is about no effect
Target sequence (P34981 whole entry, looked up): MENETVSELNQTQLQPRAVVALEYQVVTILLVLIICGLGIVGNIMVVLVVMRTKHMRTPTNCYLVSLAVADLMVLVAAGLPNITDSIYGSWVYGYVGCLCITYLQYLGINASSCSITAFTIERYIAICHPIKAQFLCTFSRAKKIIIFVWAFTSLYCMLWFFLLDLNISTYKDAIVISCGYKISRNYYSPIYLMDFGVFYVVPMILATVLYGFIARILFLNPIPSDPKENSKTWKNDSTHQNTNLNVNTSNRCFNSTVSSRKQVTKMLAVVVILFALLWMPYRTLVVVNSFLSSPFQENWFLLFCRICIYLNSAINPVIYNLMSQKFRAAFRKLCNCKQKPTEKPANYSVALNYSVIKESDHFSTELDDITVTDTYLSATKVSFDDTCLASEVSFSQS
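TRHR-expressing cells loaded with fluo-8 calcium dye; 23 nL library compound pin-transferred, kinetic FDSS fluorescence (Ex 480/Em 530) recorded about 180 s for agonist-induced calcium release, before a 10 nM TRH EC20 addition for potentiator mode.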
D1 agonist: Allosteric Agonists of the Human D1 Dopamine Receptor: qHTS | D(1A) dopamine receptor (Homo sapiens), P21728 | HEK293 T-REx D1 cells, calcium flux, agonist mode | activation, % at 2 µM | actives 1% (n = 360,000) | AID 504660, 2011; note: 0% is about no effect
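Agonism was scored from calcium flux recorded over 180 s (1 read/s) after pintool compound addition, following a 10-cycle baseline. Cells were inducible force-coupled HEK293 TREx D1, plated overnight at 30 C and loaded with no-wash calcium dye.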
D1 antagonist: Antagonist of Human D 1 Dopamine Receptor: qHTS; D(1A) dopamine receptor (Homo sapiens), P21728; HEK293 TREx D1 cells, calcium flux, dopamine EC80; active compounds read low; activity change, negative = inhibition, % at 10 µM; actives 3.2% (n = 360,000); AID 504652, 2011; in the data active = activity change below about -30%; note: % is set by controls: 0 for no effect and ±100 for the full control effect
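Tetracycline-induced HEK293 Trex D1 cells, force-coupled to calcium, dye-loaded; compounds added and read 180 s, then EC80 dopamine added and calcium flux tracked kinetically another 180 s.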
TRHR enhancer-1: qHTS for Small Molecule Agonists and Allosteric Enhancers of Human TRH Receptor: Primary Screen for Enhancers; enhancement, % at 2 µM; Thyrotropin-releasing hormone receptor (Homo sapiens), P34981; actives 0.66% (n = 360,000); AID 493056, 2011; TRHR cells, fluo-8 calcium fluorescence, EC20 TRH enhancement; in the data active = enhancement above about 30%; note: 0% is about no effect
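Enhancer read-out: after compound pinning and an initial kinetic agonist-mode read, an EC20 of TRH (10 nM final) was injected and fluo-8 calcium signal (Ex 480/Em 530) followed at 1 s/cycle for 100 cycles in TRHR-expressing cells.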
D1 PAM: Potentiators of Human D1 Dopamine Receptor: qHTS; actives 0.036% (n = 360,000); HEK293 TREx D1 cells, calcium flux, dopamine EC20 potentiation; D(1A) dopamine receptor (Homo sapiens), P21728; potentiation, % at 10 µM; in the data active = potentiation above about 30%; note: 0% is about no effect
TRHR enhancer-2: qHTS for Small Molecule Agonists and Allosteric Enhancers of Human TRH Receptor: Confirmation Screen for Enhancers; shares compounds with TRHR enhancer-1; TRH receptor cell assay, enhancer confirmation qHTS; activity change, negative = inhibition, % at 46.1 µM; 970 tested, under 10 active; AID 493076, 2011; active = well fitted curve in the direction sought with a large enough effect; inconclusive = small, poorly fitted or top-dose-only effect, or another doubt; inactive = no such curve, though single readings can be large; an effect the other way counts as inactive or inconclusive;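 note: compound effect scored on response to added TRH at EC20 of 10 nM; 0% is about no effect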
TRHR agonist-2: qHTS for Small Molecule Agonists and Allosteric Enhancers of Human TRH Receptor: Confirmation Screen for Agonists. Potency, µM (highest dose often 46.1 µM), for inactives: top-dose activation, most hits filed as activators. actives 8% (n = 970). shares compounds with TRHR enhancer-1. TRHR-expressing cells, agonist activation read-out; active = well fitted curve in the direction sought with a large enough effect; inconclusive = small, poorly fitted or top-dose-only effect, or another doubt; inactive = no such curve, though single readings can be large; an effect the other way counts as inactive or inconclusive; note: potency is the fitted concentration of half-maximal effect; 0% is about no effect; nearly all actives have a fitted effect of over 75% in size
The depositor's hits bear a star; ? = inconclusive; · = not tested or not shown. Cut-off read from the data, not from the text of the source, unless noted: active = activation above about 30%; inactive = the rest.

SMILES	TRHR agonist-1	D1 agonist	D1 antagonist	TRHR enhancer-1	D1 PAM	TRHR enhancer-2	TRHR agonist-2
CC(C)C[C@H](NC(=O)OC(C)(C)C)C(=O)N/N=C/c1ccc2nccnc2c1	0	1	-13	53*	-12	-5	1%
CCOC(=O)Cn1c(=N)n(CCOc2cccc(C)c2)c2ccccc21	0	14	-3	0	-2	·	·
CSc1cccc(NC(=O)C2CCN(c3nc4ccccc4[nH]3)CC2)c1	0	-1	9	-4	-3	·	·
Cc1cc(C)cc(NC(=O)C(NS(=O)(=O)c2cccc3nsnc23)c2ccccc2)c1 (stereo not drawn)	1	6	5	-1	5	·	·
COc1ccc(N/N=C(\C#N)C(N)=O)cc1	0	1	6	45*	5	10	1%
CC(=O)c1ccc(NC(=O)c2sc(-n3nc(C)c(CCC(C)C)c3C)nc2C)cc1	-1	-2	1	9	1	·	·
O=[N+]([O-])c1ccc(N2N=C(c3ccco3)CC2c2ccccc2)cc1 (stereo not drawn)	28	50*	1	-9	-5	6	?
Cc1cccc(NC(=O)c2cnn(-c3ccccc3)c2-n2cccc2)c1C	-2	14	-5	0	-2	·	·
CS(=O)(=O)N1CCc2cc(C(=O)Nc3ccc(COCC(F)(F)F)cc3)ccc21	-2	9	-6	-2	2	·	·
O=C(CCC1N=C2c3ccccc3N=C(SCc3cccc(Cl)c3)N2C1=O)NCc1ccco1 (stereo not drawn)	0	2	3	49*	-7	-6	?
Cc1nn(CCCC(=O)Nc2ccccn2)c(C)c1[N+](=O)[O-]	0	2	17	47*	0	-4	1%
COCCN1CCN(Cc2cn(C)nc2-c2ccc(Oc3ccccc3)cc2)CC1	0	8	-4	44*	2	-5	2%
CC(C)(C)OC(=O)Cc1nnc(-c2cc3ccccc3[nH]2)s1	1	2	8	-3	0	·	·
CCNC(=S)NNC(=O)c1cc(-c2cccc(OC)c2)nc2ccccc12	-1	2	-2	-9	-3	·	·
O=C(Nc1ccc(F)cc1)Nc1nnc(-c2ccccc2)o1	0	2	-1	0	1	·	·
CCCCC(OC(=O)CNC(=O)c1ccccc1)C(=O)Nc1cc(C(F)(F)F)ccc1Cl (stereo not drawn)	1	9	6	-4	-6	·	·
COc1cc(CNCCc2ccc(S(N)(=O)=O)cc2)ccc1OCC(=O)NC(C)(C)C	1	2	7	6	0	·	·
Cc1ccc(-n2c(C)n[nH]c2=S)cc1C	0	3	9	45*	-9	-7	-1%
CCOC(=O)C1CCN(C(=O)c2cc3c(ccc4ccccc43)o2)CC1	-1	-1	3	42*	-6	-5	2%
Cc1cccc(N2CCN(C(=O)COc3cc4oc(=O)cc(C)c4cc3Cl)CC2)c1C	0	0	8	70*	10	0	0%
COc1ccc(NC(=O)Cn2nnc(C(=O)NCCc3ccccc3)c2N)cc1	0	2	-24	6	-8	·	·
CCOc1ccc(C(=O)Nc2c3c(nn2-c2ccc(C)cc2)CS(=O)C3)cc1OCC (stereo not drawn)	0	2	6	42*	-5	-2	0%
COc1ccc(/C=C2\SC(=O)N(CCC(=O)Nc3ccccc3)C2=O)cc1OC	0	1	2	57*	-4	-3	4%
N#CC1=C(N)Oc2cc(O)c(Cl)cc2C1c1cccnc1 (stereo not drawn)	65*	60*	7	-1	2	5	?
O=C(NCCOc1ccccc1Cl)C(=O)NCCOc1ccccc1Cl	0	5	-5	4	-1	·	·
